Screens as filed in PubChem BioAssay.
DT40 TDP1 no CPT – qHTS for Inhibitors of human tyrosyl-DNA phosphodiesterase 1 (TDP1): qHTS in cells in absence of CPT; DT40 Tdp1-/- hTDP1 cells, no CPT, ATP luminescence, 48 h; AID 686978, 2013; 420,000 compounds, 15% hits; Potency, µM (doses to about 46.2 µM), actives largely listed as inhibitors; also: nearly all actives have a fitted effect of over 55% in size
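DT40 Tdp1-/-;hTDP1 cells, no CPT (DMSO vehicle only), 400 cells/well; compounds pin-transferred; ≥48 hr, 37 °C; CellTiter-Glo 30 min RT dark, luminescence read.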
DRD3 antagonist – blocks the human D3 dopamine receptor; P35462; D3R cells, DiscoveRx beta-arrestin luminescence, antagonist mode; hits give low values; max response, negative = inhibition, %; 360,000 compounds, 2.5% hits; in the data active = max response below about -50%; inconclusive = no clear call, values can overlap the other calls
Target sequence (P35462 whole entry, looked up): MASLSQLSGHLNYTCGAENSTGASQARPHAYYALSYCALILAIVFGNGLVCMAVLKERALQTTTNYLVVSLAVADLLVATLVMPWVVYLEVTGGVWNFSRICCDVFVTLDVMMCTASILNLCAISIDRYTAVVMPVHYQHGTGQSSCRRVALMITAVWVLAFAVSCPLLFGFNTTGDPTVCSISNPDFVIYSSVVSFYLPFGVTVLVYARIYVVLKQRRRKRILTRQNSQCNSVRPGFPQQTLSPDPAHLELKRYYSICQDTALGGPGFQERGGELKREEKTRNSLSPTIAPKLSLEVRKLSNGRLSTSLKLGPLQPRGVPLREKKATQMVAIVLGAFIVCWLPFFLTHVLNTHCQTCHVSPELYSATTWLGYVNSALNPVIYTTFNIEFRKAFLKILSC
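Cells expressing the human receptor were seeded at 1500 cells/well, incubated overnight at 37 degrees C in 5% CO2, then exposed to library compounds with dopamine controls for 90 minutes at 37 degrees C before luminescent detection.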
ClpP mod – qHTS Assay for Activators of ClpP. purified B. subtilis ClpP, FRET peptide cleavage, 20 min. AID 651965, 2013. 340,000 compounds, 1.9% hits. ATP-dependent Clp protease proteolytic subunit (Bacillus subtilis (strain 168)), P80244. Potency, µM (series often up to 57.5 µM); active = well fitted falling curve with a large enough effect; inconclusive = small, poorly fitted or top-dose-only effect; inactive = no such curve, though single readings can be large or run the other way; also: the source files actives as falling curves though it sought activators and does not explain the sign; nearly all actives have a fitted effect of over 65% in size
Target sequence (P80244 whole entry, looked up): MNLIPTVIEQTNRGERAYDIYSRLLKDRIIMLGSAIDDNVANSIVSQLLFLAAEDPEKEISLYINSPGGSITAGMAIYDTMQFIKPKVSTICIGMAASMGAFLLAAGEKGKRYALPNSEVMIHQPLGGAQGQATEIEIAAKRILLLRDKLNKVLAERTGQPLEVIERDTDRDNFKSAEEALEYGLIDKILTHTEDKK
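Purified B. subtilis ClpP, 10 microg/mL final in Tris/HCl pH8 with KCl, BSA, glycerol and Tween-20, cleaved an Abz/nitrotyrosine-quenched decapeptide. Fluorescence (ex 320, em 430) was read at 0 and 20 min at room temperature. Delta was normalized to 5.8 microM ADEP and DMSO/no-enzyme controls.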
IL-1B inflam inh – inhibitors of inflammasome signaling (IL-1 beta secretion); THP-1 LPS/ATP IL-1B secretion, AlphaLISA, 16 h; hits give low values; activity change, % at 57.5 µM; 360,000 compounds, 4.7% hits; AID 743279; in the data active = activity change below about -50%; inconclusive = mostly about -30% to -49%
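THP-1 cells pretreated 1 hr with compounds (up to 57.5 uM final), then stimulated with LPS (250 ng/mL final) plus ATP (1.25 mM final); secreted IL-1B measured by AlphaLISA after 16 hr, decreased signal indicating inhibition.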
TDP1 cell CPT – growth inhibition of DT40 Tdp1-/-;hTDP1 cells with camptothecin (screen for TDP1 inhibitors); chicken DT40 Tdp1-/-;hTDP1 cells + 20 nM CPT, ATP luminescence, 48 h; Potency, µM (highest dose often 46.2 µM), hits mostly inhibitors; 420,000 compounds, 12% hits; AID 686979; also: nearly all actives have a fitted effect of over 55% in size
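Cell growth measured by CellTiter-Glo luminescence after a minimum 48 h, 37 C compound exposure with 20 nM CPT in Tdp1-knockout DT40 cells stably expressing hTDP1, seeded 400/well; qHTS titration format.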
DRD3 agonist – D3 dopamine receptor (human) agonism; P35462; D3R DiscoveRx beta-arrestin cells, luminescence, 90 min; max activation, %; 410,000 compounds, 0.58% hits; AID 652048; in the data active = max activation above about 30%
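Agonist mode: compounds and dopamine controls were applied to plated cells for 90 min at 37 degrees C after an overnight attachment at 1500 cells/well. Luminescent read-out followed 30 - 60 minutes at room temperature with DiscoveRx detection reagent.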
Of the large screens only hits and unclear results are named; the others gave an inactive call. Rows were chosen to be rich in hits. Some 21% of all compounds tested hit in one or more screens of this group. Unless noted, calls follow the shape of the dose curve; as a rule, active = well fitted inhibition curve with a large enough effect; inconclusive = small, poorly fitted or top-dose-only effect; inactive = flat fitted curve, though single readings scatter.

CC(C)(C)C(=O)Nc1ccc2nc(SCC(=O)N3CCCC3)sc2c1	DT40 TDP1 no CPT 21µM (no result: DRD3 antagonist, IL-1B inflam inh)
COc1ccccc1-c1cc2nc(NCCOc3ccccc3)ccn2n1	DT40 TDP1 no CPT 16µM, TDP1 cell CPT 18µM
CCc1ccc(NC(=O)Cn2c(=O)n(-c3ccccc3C)c(=O)c3c2c2cc(OC)ccc2n3C)cc1	TDP1 cell CPT inconclusive (no result: DRD3 antagonist, IL-1B inflam inh)
Nc1nonc1-n1nnc(C(=O)N/N=C/c2cccc(Cl)c2Cl)c1CN1CCCC1	DT40 TDP1 no CPT 15µM, DRD3 antagonist inconclusive, TDP1 cell CPT 8.2µM (no result: ClpP mod)
O=C(O)CCC(=O)N1N=C(c2cccs2)CC1c1cccc([N+](=O)[O-])c1 (stereo not drawn)	none
COc1cccc(N2C(=O)C(CC(=O)Nc3ccccc3)N(C3CCCCC3)C2=O)c1 (stereo not drawn)	none
CC1=C(C#N)C(c2ccoc2)C(C(=O)OCc2ccccc2)=C(N)S1 (stereo not drawn)	DT40 TDP1 no CPT 26µM
Cc1ccc(S(=O)(=O)N2CCN(C(=O)C3CCCC3)CC2)cc1C	DT40 TDP1 no CPT inconclusive, TDP1 cell CPT inconclusive (no result: ClpP mod)
COc1ccc(S(=O)(=O)NCC(c2ccco2)N2CCOCC2)cc1C (stereo not drawn)	none (no result: DRD3 antagonist, IL-1B inflam inh)
COc1cccc(-c2nc(=S)c3c(n2Cc2ccco2)CCCC3)c1	DT40 TDP1 no CPT inconclusive, TDP1 cell CPT 16µM
Cc1ccsc1C(=O)N(Cc1cc2ccc(F)cc2nc1N1CCC(O)CC1)CC1CCCO1 (stereo not drawn)	none (no result: DRD3 antagonist, ClpP mod, IL-1B inflam inh, DRD3 agonist)
CCCS(=O)(=O)NCc1c(C)ncc2c1CCN(C(=O)/C=C/c1ccc(F)cc1F)C2	none (no result: DRD3 antagonist, ClpP mod, IL-1B inflam inh, DRD3 agonist)
O=C(c1cccs1)N1CCCc2cc(NS(=O)(=O)c3ccc(F)cc3F)ccc21	DT40 TDP1 no CPT 9.2µM, TDP1 cell CPT 21µM (no result: DRD3 antagonist, IL-1B inflam inh)
Cc1sc(Nc2ccc([N+](=O)[O-])cc2)nc1-c1c(C)n(C)n(-c2ccccc2)c1=O	DT40 TDP1 no CPT 23µM, TDP1 cell CPT inconclusive
Cc1nc(Cl)sc1C(=O)Nc1ccccc1	none
Cc1nc(Cl)sc1C(=O)Nc1cccc(Cl)c1	IL-1B inflam inh -56.2
CCOC(=O)c1c(-c2ccccc2)csc1NC(=O)C(C)NCc1ccco1 (stereo not drawn)	DT40 TDP1 no CPT inconclusive, TDP1 cell CPT 18µM (no result: ClpP mod)
CC(=O)NC12CC3CC(C1)CC(C(=O)Nc1nc4c(C)cccc4s1)(C3)C2	DT40 TDP1 no CPT inconclusive
CCCc1ccccc1OCCNC(C)=O	DT40 TDP1 no CPT 18.4µM, TDP1 cell CPT 18.4µM
N#CSCC(=O)c1cccc2ccccc12	DT40 TDP1 no CPT 4.61µM, IL-1B inflam inh -61.0, TDP1 cell CPT 4.61µM
COc1cc2c(C(=O)N3CCN(c4ccccc4C)CC3)c(C)oc2cc1Br	DT40 TDP1 no CPT 16.4µM, IL-1B inflam inh -73.3, TDP1 cell CPT inconclusive
COc1ccc(C(CNC(=O)c2cc(=O)[nH]c3ccccc23)N2CCCC2)cc1 (stereo not drawn)	none
CCOC(=O)C1=CCN(S(=O)(=O)c2ccccc2Br)C1c1ccc(Cl)c(Cl)c1 (stereo not drawn)	DT40 TDP1 no CPT 18µM, TDP1 cell CPT inconclusive
COc1cc(NC(=O)CN2CCN(CC(=O)Nc3ccc(F)cc3)CC2)cc(OC)c1	none (no result: DRD3 antagonist, IL-1B inflam inh)
CN(Cc1ccco1)c1ncncc1-c1cccc(C#N)c1	none (no result: DRD3 antagonist, ClpP mod, IL-1B inflam inh, DRD3 agonist)
CCCN=C1N(CC)C[C@@H]2[C@@H]3C(=O)N(C)C(=O)[C@@H]3[C@](CC)(C(=O)OC)N12	none
COC(=O)c1sc2cccc(F)c2c1S(=O)(=O)N1CCN(c2cccc(C)c2)C(C)C1 (stereo not drawn)	DT40 TDP1 no CPT inconclusive, TDP1 cell CPT inconclusive (no result: DRD3 antagonist, IL-1B inflam inh)
